# From paper PMC5540273 (PLoS ONE, 2017)
# How the values were obtained:
# Conditions in all cases: concentration: 1 μM, replicates: in singlicate; n = 1
# [1] = system: T1, LOK
# T1 construct: gene STK10
# [2] = system: LRRK2
# [3] = system: LTK
# [4] = system: LYN
# [5] = system: T2, LZK
# T2 construct: gene MAP3K13
# [6] = system: MAK
# [7] = system: MAP3K15
# [8] = system: MAP3K1
# [9] = system: MAP3K2
# [10] = system: MAP3K3
# [11] = system: MAP3K4
# [12] = system: MAP4K2
# [13] = system: MAP4K3
# [14] = system: MAP4K4
# [15] = system: MAP4K5
# [16] = system: MAPKAPK2
# [17] = system: MAPKAPK5
# [18] = system: MARK1
# [19] = system: MARK2
# [20] = system: MARK3
# 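Note: KINOMEscan kinase panel screen.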
SMILES,%Inh [1] [%],%Inh [2] [%],%Inh [3] [%],%Inh [4] [%],%Inh [5] [%],%Inh [6] [%],%Inh [7] [%],%Inh [8] [%],%Inh [9] [%],%Inh [10] [%],%Inh [11] [%],%Inh [12] [%],%Inh [13] [%],%Inh [14] [%],%Inh [15] [%],%Inh [16] [%],%Inh [17] [%],%Inh [18] [%],%Inh [19] [%],%Inh [20] [%]
Nc1nccc2scc(-c3ccc4c(c3)CCN4C(=O)Cc3ccccc3)c12 [GSK2576924],21,0,69,0,1,23,9,0,12,0,10,6,17,24,48,6,0,0,1,1
Cc1ccccc1COc1cc(-n2cnc3cc(Cl)ccc32)sc1C(N)=O [GW813349],46,82,9,33,0,0,1,32,5,11,20,0,0,12,20,0,0,0,0,14
Cc1cccc(-c2nc(Nc3ccc4c(cnn4C)c3)c3ccccc3n2)n1 [GW876731],10,0,0,5,0,29,0,0,12,10,10,0,0,0,0,0,0,12,0,34
CN(C)c1cc(-c2ccc3c(N)n[nH]c3c2)nc(N)n1 [GSK2219329],0,0,4,0,10,16,0,0,0,0,0,0,0,9,7,0,0,0,0,0
CN1C(=O)C(Nc2cc(Cl)c(O)c(Cl)c2)=C(c2ccc(Cl)cc2)C1=O [SB-404321],0,0,0,24,6,0,0,0,0,0,0,0,0,0,0,89,0,0,10,0
O=C(Nc1ccc2c(c1)OCO2)NC1CCN(c2ccnc(NCc3ccc(F)cc3)n2)CC1 [GSK1379859],0,0,1,4,0,79,0,8,0,0,0,0,0,3,0,13,0,8,0,0
CCS(=O)c1ccc(-c2coc3ccc(-c4nnc(C)o4)cc23)cc1 (stereo not shown),17,5,0,0,34,15,0,3,8,20,0,0,0,5,4,0,7,4,8,17
CCS(=O)(=O)c1ccc(OC)c(Nc2ncc(-c3ccc(F)cc3)o2)c1.Cl [GW591947],0,0,0,0,0,80,0,0,0,0,22,0,0,5,0,1,0,0,0,0
C[C@@H]1CC[C@H](C(=O)NC2CCCCC2)CN1c1cc(-c2ccc3c(N)n[nH]c3c2)nc(N)n1 [GSK2291363],0,0,0,0,0,25,0,21,20,0,28,0,0,7,0,0,0,3,3,0
COC(=O)c1c(-c2ccccc2)c2cc(Br)ccc2c(=O)n1Cc1ccc(S(C)(=O)=O)cc1,6,11,9,14,33,34,26,27,0,32,9,0,0,19,0,4,2,1,0,11
COc1ccc(-c2cc3c(C)nc(N)nc3n([C@H]3CC[C@H](OCCO)CC3)c2=O)cn1,9,0,9,0,0,0,0,0,0,0,4,0,30,0,0,0,0,0,1,0
O=C(Nc1n[nH]c2cc(-c3ccccc3F)ccc12)C1CC1 [SB-733371],1,0,0,0,0,0,32,0,0,22,29,16,0,43,18,0,10,0,29,0
Nc1nc(N)c2nc(-c3ccccc3)[nH]c2n1 [SKF-12778],14,18,5,3,0,3,12,9,26,13,26,26,0,26,21,13,5,1,0,0
Nc1n[nH]c2nnc(-c3ccccc3)c(-c3ccccc3)c12 [GW554060],0,41,0,100,3,26,0,25,3,0,0,0,0,0,0,22,0,0,0,0
Cc1ccc(-c2ccc3c(ccc4sc5c(c43)NC[C@@H](C)N=C5N(C)C)n2)cn1,0,0,0,0,0,17,0,0,0,0,0,0,0,0,0,0,0,0,5,0
Nc1ncnc2c1ncn2-c1ccc(Cl)cc1 [AH2635],0,0,14,0,27,8,0,0,0,0,0,0,0,12,0,10,0,0,0,3
Cl.NS(=O)(=O)c1cccc(Nc2cc(-c3ccc(F)cc3)n[nH]2)c1 [GW824645],0,0,0,0,0,0,1,0,22,0,1,0,0,0,0,0,0,0,19,14
COc1cc2ncn(-c3cc(OCc4ccncc4)c(C(N)=O)s3)c2cc1OC [GSK336313],0,0,2,0,0,23,11,25,0,0,0,0,0,0,3,5,0,0,0,0
COc1cc2nccc(Nc3ccc(OCc4ccc(NC(C)=O)cc4)cc3)c2cc1OC.Cl [GW440135],0,0,0,23,24,0,0,0,18,0,37,1,0,0,0,28,0,0,0,0
COc1cc(Nc2nccc(N3CCC(NC(=O)C4COc5ccccc5O4)C3)n2)cc(OC)c1OC (stereo not shown) [GSK1379761],0,0,38,19,58,44,0,2,10,0,22,0,2,6,0,0,0,0,0,0
